From PubChem BioAssay come the findings set out here.

SMILES strings stand for the structures. Several values for one entry are separate records, joined by “and”; a condition that tells them apart may be missing. Equal entries are not always repeated. Inconclusive results are not listed. Activity calls are given as the source filed them. Unless noted, how the calls were made is not given here.

Experiment [1] can be described thus: circadian clock period modulators, cell-based, LOPAC library, luminescence reporter (AID 2774).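 Further: values are relative to mean of DMSO wells on each plate.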 The following applies: circadian reporter cells, at 7 µM, actives lie on both sides.
Experiment [2] has as its system Hepatitis C virus NS3 helicase. The experiment is described as follows: HCV NS3 helicase inhibitors, primary screen, biochemical, fluorescence polarization, LOPAC1280 library (AID 687035; in the data active means inhibition above about 37%). To be noted: Purified HCV NS3 helicase, Cy5-dT15 ssDNA binding fluorescence polarization; stronger effect = higher value; concentration not given here.
The nature of experiment [3]: Cy5 fluorescence quenching or enhancement artefacts, artefact control for HCV NS3 helicase inhibitor project, biochemical, LOPAC1280 (AID 687037). The following applies: Cy5-DNA-NS3h complex fluorescence interference counterscreen. (In general: A counterscreen serves to expose hits that act by an unwanted route or on another target.)
A short description of experiment [4]: sensitizers of A549 cells to miR-34 induction, primary screen, imaging, A549 dox-inducible miR-34, nuclei and caspase counts (AID 1347080;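 active means compounds whose cell count with miR-34 switched on is under 0.7 times the count with it off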). The following applies: A549 miR-34 inducible, Hoechst nuclei count, 48 h.
Experiment [5] can be described thus: inhibitors of Cryptococcus chitosan production, flow cytometry, Cibacron Brilliant Red staining (AID 1347148).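 Further: compound exposure lasted three days at 37 degrees C.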 The following applies: Cryptococcus neoformans chitosan, stronger effect = lower value; at 10 µM unless noted. (In general: Flow cytometry measures light scatter and fluorescence of single cells or particles in a stream.)
A short description of experiment [6]: phospholipid biosynthesis inhibitors in animal cells, primary screen, cell-based, LOPAC library, screen 4 (AID 1347384). To be noted: phospholipid biosynthesis inhibition screen, at 10 µM.
Experiment [7] is described as follows: viability rescue of complex I mutant cybrids, primary screen, cell-based, galactose medium, ATP luminescence (AID 1645843;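 active means z-score of at least 1.8 in each of two replicates, scored against plate mean and spread of sample wells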;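 further: positive z means more ATP and so rescue of galactose-driven cybrid death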). The following applies: complex I mutant cybrid cells, 72 h, stronger effect = higher value.
Experiment [8] is described as follows: hESC survival regulators, cell-based (AID 493140).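 Further: cells exposed to compounds for four days before counting.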 The following applies: human embryonic stem cell survival screen; stronger effect = higher value.
Experiment [9] can be described thus: liver-stage malaria parasite growth inhibition, primary screen, cell-based, HepG2, luciferase luminescence, HepG2 viability (AID 624349; in the data active means parasite load remaining mostly below about 12%, no sharp cut-off; inactive means mostly above about 10%;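 further: 100% = mean of DMSO negative control wells on the same plate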). The following applies: P. berghei liver stage in HepG2, luciferase luminescence, concentration not given here; parasite load remaining: stronger effect = lower value; viability: measured here: HepG2 viability without parasites.
Experiment [10] is described as follows: modifiers of HSF1 nuclear foci, imaging, Selleck Cancer Library (AID 1347162; in the data active means plate-normalised HSF1 focus index below about 0.46). To be noted: human cells, at 10 µM; SSMD: measured here: HSF1 foci SSMD mean; cell count: measured here: cell number; plate-normalised HSF1 focus index: stronger effect = lower value.
Experiment [11] can be described thus: survival rescue of mitochondrial mutant cells in low glucose, primary screen, MELAS cybrids, Rieske KO mouse fibroblasts, CellTiter-Glo (AID 1508586;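 active means mean z-score across replicates of 1.96 or higher in either the MELAS or the Rieske mutant cell line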;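 further: z relative to plate mean and SD of compound and empty wells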). (In ATP-based viability assays light output follows the ATP content of the culture.)
In experiment [12] the target is ATP-dependent translocase ABCB1 (Homo sapiens) (UniProt P08183). The experiment is described as follows: MDR1 (ABCB1) efflux transporter inhibition, cell-based (AID 377; in the data active means fluorescence slope change above about 50%). To be noted: MDR1-expressing cells, fluorescent substrate accumulation slope; stronger effect = higher value; concentration not given here.
Where [13] appears, read: stronger effect = lower value, cell number ratio, induced over uninduced.
The mark [14] stands for this setting: measured here: relative caspase fold change +Dox/-Dox.
[15] abbreviates: measured here: total cells with miR-34 induction, stronger effect = lower value.
Setting [16] is: measured here: total cells without miR-34 induction.
[17] abbreviates: MELAS cybrid survival, CellTiter-Glo 48 h, stronger effect = higher value.
Setting [18] is: Rieske KO mouse fibroblast survival, CellTiter-Glo 72 h.

ATP-dependent translocase ABCB1 (Homo sapiens), sequence (P08183 whole entry, looked up): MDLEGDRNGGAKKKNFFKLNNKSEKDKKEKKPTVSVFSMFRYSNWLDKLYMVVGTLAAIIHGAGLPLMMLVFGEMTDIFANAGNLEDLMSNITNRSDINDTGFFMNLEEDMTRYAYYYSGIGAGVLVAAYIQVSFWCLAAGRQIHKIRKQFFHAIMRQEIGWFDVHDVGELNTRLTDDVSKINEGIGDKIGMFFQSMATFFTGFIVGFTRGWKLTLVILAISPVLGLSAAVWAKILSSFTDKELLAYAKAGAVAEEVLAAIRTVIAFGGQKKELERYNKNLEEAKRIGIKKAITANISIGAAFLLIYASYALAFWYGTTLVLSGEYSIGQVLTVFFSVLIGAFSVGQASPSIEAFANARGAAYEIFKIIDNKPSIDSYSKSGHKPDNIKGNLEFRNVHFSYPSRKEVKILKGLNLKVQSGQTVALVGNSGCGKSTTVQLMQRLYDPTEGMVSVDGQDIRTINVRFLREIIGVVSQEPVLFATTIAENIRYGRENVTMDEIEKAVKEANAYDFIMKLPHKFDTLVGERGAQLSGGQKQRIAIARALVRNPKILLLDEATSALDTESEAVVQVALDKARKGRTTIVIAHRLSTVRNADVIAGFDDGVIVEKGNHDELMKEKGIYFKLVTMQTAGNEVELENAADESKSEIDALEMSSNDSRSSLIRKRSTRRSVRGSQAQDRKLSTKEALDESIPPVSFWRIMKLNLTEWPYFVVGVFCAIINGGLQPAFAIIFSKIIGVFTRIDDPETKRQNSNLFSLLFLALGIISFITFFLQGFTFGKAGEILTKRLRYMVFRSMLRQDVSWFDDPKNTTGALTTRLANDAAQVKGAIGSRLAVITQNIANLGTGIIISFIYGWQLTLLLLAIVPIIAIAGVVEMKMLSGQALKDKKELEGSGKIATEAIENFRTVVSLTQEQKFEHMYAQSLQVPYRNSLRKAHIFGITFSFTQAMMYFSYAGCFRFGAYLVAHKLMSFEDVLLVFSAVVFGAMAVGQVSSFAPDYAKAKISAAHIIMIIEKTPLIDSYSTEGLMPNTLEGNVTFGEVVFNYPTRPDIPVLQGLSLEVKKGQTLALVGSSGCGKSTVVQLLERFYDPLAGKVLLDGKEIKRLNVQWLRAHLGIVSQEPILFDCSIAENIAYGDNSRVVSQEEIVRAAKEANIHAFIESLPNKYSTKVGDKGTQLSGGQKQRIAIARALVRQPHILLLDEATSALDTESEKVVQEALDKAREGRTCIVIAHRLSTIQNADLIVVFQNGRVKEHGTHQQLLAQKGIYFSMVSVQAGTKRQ

As a reminder, the inhibition is the change of the read-out against control, counted positive when it falls. `Nc1ccc2c3c(cccc13)C(=O)NC2=O`: the period change in experiment [1] is 0.025 h (inactive). The inhibition in experiment [2] was -1% (inactive). The fluorescence ratio (interference) in experiment [3] was 1 (inactive). Besides, the fold change in experiment [4] (setting [13]) was 0.949 (inactive) and 1.13 (inactive); in [4] (setting [14]) it was 1.39 and 0.672. Also, the cell count in experiment [4] (setting [15]) is 8220 and 6020; in [4] (setting [16]) it was 8660 and 5330. In experiment [5], the fold fluorescence was 4.37 [at 235.6 µM] (inactive). Besides, in experiment [6], the call was inactive. Moreover, in experiment [7], the z-score is 0.605 (inactive).
`CCCCC[C@H](O)/C=C/[C@H]1C(=O)C=C[C@@H]1C/C=C\CCCC(=O)O`: the survival in [8] was 86.8 (inactive). The fold change in experiment [4] (setting [13]) is 0.937 (inactive) and 0.931 (inactive); in experiment [4] (setting [14]), 1.17 and 1.23. The cell count in experiment [4] (setting [15]) is 6120 and 6100; in experiment [4] (setting [16]), 6540 and 6550. For the same compound, in experiment [5], the fold fluorescence was 4.57 (inactive).
On to `CCCCC/C=C\C/C=C\C/C=C\CCCCC(=O)OC`, for which the fold change in [4] (setting [13]) is 1.06 (inactive); in [4] (setting [14]), 0.952. The values for the cell count in [4] (setting [15]) and in experiment [4] (setting [16]) were 6900 and 6530, respectively.
Turning to `CCCCC/C=C\C/C=C\C/C=C\C/C=C\CCCC(=O)OC(CO)CO`, in experiment [8], the survival was 72.6 (inactive). For the same compound, the fold change in experiment [4] (setting [13]) is 0.947 (inactive) and 1.01 (inactive); in [4] (setting [14]), 1.17 and 0.841. Moreover, the cell count was 6380 and 5230 in experiment [4] (setting [15]); 6740 and 5180 in experiment [4] (setting [16]). Also, the fold fluorescence in experiment [5] is 5.06 (inactive).
With `CCCCCCCC/C=C\CCCCCCCC(=O)OC[C@H](CO)OC(C)=O`, the survival in [8] was 98.6 (inactive). In addition, the fold change in experiment [4] (setting [13]) is 0.972 (inactive) and 0.952 (inactive); in experiment [4] (setting [14]) it was 0.87 and 0.868. The cell count was 6120 and 5660 in [4] (setting [15]); 6290 and 5950 in experiment [4] (setting [16]). In [5], the fold fluorescence is 5.82 (inactive).
Turning to `CCCCCCCCCCCCC/C=C/[C@@H](O)[C@H](CO)N(C)C`, the survival in experiment [8] was 80.2 (inactive). In addition, the fold change in experiment [4] (setting [13]) is 1.08 (inactive) and 0.933 (inactive); in experiment [4] (setting [14]) it was 1.39 and 1.34. For the same compound, the cell count in experiment [4] (setting [15]) was 5480; in [4] (setting [16]), 5090 and 5880. For the same compound, in experiment [5], the fold fluorescence is 6.79 (inactive).
Regarding `C#CCCCCCCCCCCCCCCCC(=O)O`, in experiment [8], the survival is 96.8 (inactive). The fold change is 0.987 (inactive) and 1.06 (inactive) in [4] (setting [13]); 1.49 and 0.91 in experiment [4] (setting [14]). Moreover, the cell count was 5840 and 5920 in [4] (setting [15]); 5920 and 5580 in [4] (setting [16]). Further, in experiment [5], the fold fluorescence is 5.76 (inactive).
Usually viability stands for a read-out of living cells in per cent, often relative to untreated cells. Regarding `CO[C@H]1C[C@@H]2CC[C@@H](C)[C@@](O)(O2)C(=O)C(=O)N2CCCC[C@H]2C(=O)O[C@H]([C@H](C)C[C@@H]2CC[C@@H](O)[C@H](OC)C2)CC(=O)[C@H](C)/C=C(\C)[C@@H](O)[C@@H](OC)C(=O)[C@H](C)C[C@H](C)/C=C/C=C/C=C/1C`, in [9], the parasite load remaining was 55.9% (inactive). The viability in [9] amounted to 106%. The fold change in [4] (setting [13]) was 0.856 (inactive) and 0.953 (inactive); in experiment [4] (setting [14]), 1.35 and 1.11. The cell count in experiment [4] (setting [15]) is 3240 and 7080; in [4] (setting [16]) it was 3790 and 7430; in [10] it was 7610. In experiment [10], this compound showed an SSMD of 1.27. In experiment [10], the plate-normalised HSF1 focus index was 1.08 (inactive). In addition, the z-score in [11] (setting [17]) is -0.0487 (inactive); in [11] (setting [18]), 0.674; in experiment [7] it was 2.58 (active).
Consider `CCCCCCCCC#CCC#CCC#CCCCC(=O)O`, for which the survival in [8] was 97.9 (inactive). Further, the fold change in [4] (setting [13]) was 0.872 (inactive) and 1.12 (inactive); in experiment [4] (setting [14]), 1.12 and 0.534. The cell count in [4] (setting [15]) is 5490 and 6070; in [4] (setting [16]), 6300 and 5430. Also, the fold fluorescence in experiment [5] is 6.11 (inactive).
As to `COc1ccc(-c2ccc(N)[n+](CCCC(=O)O)n2)cc1`, in experiment [12], the fluorescence slope change is 101% (active). Further, the period change in experiment [1] was 0.235 h (inactive). For the same compound, the survival in experiment [8] was 6.75 (inactive). Moreover, the parasite load remaining in experiment [9] was 113% (inactive) and 70.4% (inactive). For the same compound, in experiment [9], the viability was 102% and 78.3%. The inhibition in [2] was -3% (inactive). Also, the fluorescence ratio (interference) in experiment [3] is 0.9 (inactive). The fold change in experiment [4] (setting [13]) is 0.962 (inactive) and 0.851 (inactive); in [4] (setting [14]), 1.4 and 1.26. In addition, the cell count in experiment [4] (setting [15]) is 9690 and 9480; in experiment [4] (setting [16]) it was 10100 and 11100. Further, the result in [6] was inactive. In addition, the values for the z-score in experiment [11] (setting [17]), in experiment [11] (setting [18]) and in experiment [7] were 0.473 (inactive), 0.0476 and 0.685 (inactive), respectively.
For `CCCCC/C=C\C/C=C\CCCCCCCCCC(=O)O`, in experiment [8], the survival is 74.2 (inactive). In addition, the fold change is 0.992 (inactive) and 1.02 (inactive) in experiment [4] (setting [13]); 0.988 and 0.888 in experiment [4] (setting [14]). Further, the cell count is 6110 and 5920 in [4] (setting [15]); 6160 and 5820 in [4] (setting [16]). For the same compound, the fold fluorescence in [5] was 3.91 (inactive).
As for `CC(C)NC[C@H](O)c1ccc(O)c(O)c1`, in experiment [1], the period change was 0.03 h (inactive). For the same compound, in experiment [9], the parasite load remaining was 71.3% (inactive). The viability in experiment [9] was determined as 68.4%. Also, the inhibition in [2] is 3% (inactive) and -5% (inactive). The fluorescence ratio (interference) in [3] was 1 (inactive) and 0.9 (inactive). Also, the fold change was 1.16 (inactive) and 1.1 (inactive) and 0.953 (inactive) in [4] (setting [13]); 0.694 and 0.901 and 0.646 in [4] (setting [14]). The cell count was 9390 and 11000 and 9560 in experiment [4] (setting [15]); 8130 and 10100 and 10000 in [4] (setting [16]). Further, in experiment [6], the compound was called inactive. Moreover, the z-score in experiment [11] (setting [17]) is -0.508 (inactive); in [11] (setting [18]), -0.956; in experiment [7], -1.02 (inactive) and -1.29 (inactive).
In the case of `CCCCC/C=C\C/C=C\C/C=C\CCCCC(=O)O`, the survival in experiment [8] is 76.5 (inactive). The fold change in experiment [4] (setting [13]) is 0.948 (inactive) and 1.06 (inactive); in experiment [4] (setting [14]), 1.2 and 0.96. For the same compound, the cell count in [4] (setting [15]) is 5680 and 5970; in [4] (setting [16]), 5990 and 5660. Further, the fold fluorescence in experiment [5] was 4.86 (inactive).
Take `CCCCCCCC/C=C\C/C=C\C/C=C\CCCC(=O)O`: the survival in [8] was 69.8 (inactive). The fold change in experiment [4] (setting [13]) is 0.997 (inactive) and 0.986 (inactive); in experiment [4] (setting [14]) it was 1.14 and 0.749. In addition, the cell count is 6200 and 5590 in experiment [4] (setting [15]); 6220 and 5670 in experiment [4] (setting [16]). The fold fluorescence in [5] is 4.51 (inactive).
Consider `COC(=O)C1=C(C)NC(C)=C(C(=O)OC2CCCN(Cc3ccccc3)C2)C1c1cccc([N+](=O)[O-])c1` (configuration not stated), for which the fold change is 1.82 (inactive) and 1.04 (inactive) in [4] (setting [13]); 0.615 and 0.533 in experiment [4] (setting [14]). Besides, the cell count was 3920 and 6890 in experiment [4] (setting [15]); 2160 and 6660 in experiment [4] (setting [16]). Also, the compound was classed as inactive in experiment [6]. The z-score in experiment [11] (setting [17]) is -0.438 (inactive); in experiment [11] (setting [18]) it was -0.0848; in [7], -1.88 (inactive).
With `CCCCC[C@H](O)/C=C/[C@H]1C=CC(=O)[C@@H]1C/C=C\CCCC(=O)O`, the survival in [8] was 122 (inactive). The fold change was 0.976 (inactive) and 0.946 (inactive) in experiment [4] (setting [13]); 1.27 and 1.82 in experiment [4] (setting [14]). In addition, the cell count in experiment [4] (setting [15]) was 5740 and 5500; in [4] (setting [16]), 5880 and 5820. In addition, the fold fluorescence in experiment [5] was 4.51 (inactive).
